Earlier results on 20 compounds are cited in PubChem BioAssay AID977611.

The campaign covered roughly 3,900 compounds. About 3,900 (100%) were called active. The limit is not given here; nearly all actives have Kd up to about 4200 µM. So high a share suggests a set chosen from earlier hits. Some of the results follow. Where a SMILES comes first, the peptide text is derived from it. Square brackets hold non-standard residues; d marks the D form. Peptide text beside a SMILES is read from it. [ ]: non-standard residue; d: D form. Orn(CH(NH2)2) = NC(N)NCCC[C@H](N)C(=O)O; Aib = CC(C)(N)C(=O)O

The nature of this data set: PubChem AID 977611. The settings on record: PDB protein-ligand complexes, literature Kd.

For the compound `CC[C@H](C)[C@H](NC(=O)[C@H](CC(=O)O)NC(=O)[C@H](Cc1ccccc1)NC(=O)[C@H](Cc1c[nH]c2ccccc12)NC(=O)[C@@H](N)CC(N)=O)C(=O)N[C@H](C(=O)N[C@@H](CC(N)=O)C(=O)NC(C)(C)C(=O)N[C@@H](CC(C)C)C(=O)N[C@@H](Cc1c[nH]c2ccccc12)C(=O)N[C@@H](CCCNC(N)N)C(=O)N[C@@H](CCCNC(N)N)C(=O)O)[C@@H](C)O` (H-NWFDITN[Aib]LW[Orn(CH(NH2)2)][Orn(CH(NH2)2)]-OH), under “protein: human fab 4e10, PDB entry 2fx8”, the Kd is 0.302 µM (active).
Take `CC[C@H](C)[C@H](NC(=O)[C@H](CC(C)C)NC(=O)[C@H](CCC(=O)O)NC(=O)[C@H](CCCNC(N)N)NC(=O)[C@H](CCCCN)NC(=O)[C@@H](N)CCCCN)C(=O)N[C@@H](CCC(=O)O)C(=O)N[C@@H](CO)C(=O)N[C@@H](CCCCN)C(=O)N[C@@H](Cc1c[nH]c2ccccc12)C(=O)N[C@@H](Cc1cnc[nH]1)C(=O)N[C@@H](CCCNC(N)N)C(=O)N[C@@H](CC(C)C)C(=O)N[C@@H](CC(C)C)C(=O)N[C@@H](Cc1ccccc1)C(=O)N[C@@H](Cc1cnc[nH]1)C(=O)N[C@@H](CC(=O)O)C(=O)N[C@@H](CCCCN)C(=O)N[C@@H](CCCCN)C(=O)O` (H-KK[Orn(CH(NH2)2)]ELIESKWH[Orn(CH(NH2)2)]LLFHDKK-OH): the equilibrium dissociation constant (Kd) (protein: Chlamydomonas reinhardtii caltractin (CRC-C), PDB entry 1oqp) is 0.05 µM (active).
Turning to H-KEEEDDDMKELENWAGSM-OH, under “protein: Programmed cell death 6-interacting protein, PDB entry 3c3q”, the Kd is 48 µM (active).
Turning to H-TWIENKLYGM-OH, the Kd (protein: Dock 1 PTB domain, PDB entry 1uef) was 3.2 µM (active).
Regarding `CC[C@H](C)[C@H](NC(=O)[C@H](CC(=O)O)NC(=O)[C@H](Cc1c[nH]c2ccccc12)NC(=O)[C@H](Cc1ccccc1)NC(=O)[C@H](CCCCN)NC(=O)[C@H](CC(C)C)NC(=O)[C@@H](NC(=O)[C@H](Cc1ccccc1)NC(=O)[C@@H](N)CC(N)=O)[C@@H](C)O)C(=O)N[C@@H](Cc1ccccc1)C(=O)N[C@@H](CCCNC(N)N)C(=O)N[C@@H](CCCCN)C(=O)O` (H-NFTLKFWDIF[Orn(CH(NH2)2)]K-OH), the Kd (protein: Chaperone surA-P1, PDB entry 2pv2) was 1.23 µM (active).
For the compound H-QLAWFDTDL-OH, where the note is “protein: Tax-interacting protein-1 (TIP-1), PDB entry 3diw”, the dissociation constant Kd was 0.19 µM (active).
In the case of H-NFTLKFWDIF-OH, under “protein: Chaperone surA(P2), PDB entry 2pv3”, the dissociation constant (Kd) was 5.57 µM (active).
Turning to `NCc1cccc(-n2cccc2)c1`, the dissociation constant Kd (protein: CATIONIC TRYPSIN, PDB entry 4abd) was 40 µM (active).
As for `NCc1cccc(N2CCCC2)c1`, the dissociation constant Kd (protein: CATIONIC TRYPSIN, PDB entry 4abh) was 71 µM (active).
With `NCc1ccccc1-n1cccn1`, the dissociation constant (Kd) (protein: INTEGRASE, PDB entry 4ahv) was 15000 µM (active).
Take `NCc1cccc(-n2cccn2)c1`: the Kd (protein: CATIONIC TRYPSIN, PDB entry 4abe) was 400 µM (active).
As for `O[P+](O)(O)O[C@@H]1C(OCc2ccccc2)[C@H](O[P+](O)(O)O)[C@@H](O[P+](O)(O)O)C(OCc2ccccc2)[C@H]1O[P+](O)(O)O` (stereo not given in full), the Kd (protein: Inositol hexakisphosphate and diphosphoinositol-pentakisphosphate kinase 2 PPIP5K2, PDB entry 4nzo) was 0.17 µM (active).
Regarding `C[C@H]1O[C@H](O)[C@@H](O)[C@@H](O)[C@@H]1O`, the Kd (protein: Pyocin L1, PDB entry 4led) is 5000 µM (active).
As for `C[C@@H]1O[C@@H](O)[C@H](O)[C@H](O)[C@H]1O`, for the setting “protein: Putative rhamnosidase, PDB entry 3w5n”, the Kd was 135 µM (active).
Take `O=S(=O)(Nc1nc2ccc(Cl)cc2s1)c1cc2ccccc2s1`: for the setting “protein: 3-phosphoinositide-dependent protein kinase 1 PDK1, PDB entry 4rqv”, the dissociation constant (Kd) is 9 µM (active).
For the compound H-DEEGGGEEDQDFDLSQLH-OH, where the note is “protein: p120 catenin isoform 4A delta 1 (deletion, residues 613-643), PDB entry 3l6x”, the Kd was 40 µM (active).
For H-SFGDGFADF-OH, the Kd (protein: AP-2 complex subunit ?-2, PDB entry 2iv9) was 46 µM (active).
Regarding `CC(C)C[C@H](NC(=O)[C@@H](N)CC(=O)O)C(=O)N[C@@H](Cc1ccccc1)C(=O)O` (H-Asp-Leu-Phe-OH), the Kd (protein: DNA polymerase III subunit beta, PDB entry 4k3m) was 281 µM (active).
With H-DLLDSLGF-OH, for the setting “protein: Chemotaxis protein cheY, PDB entry 2pmc”, the dissociation constant Kd is 64.7 µM (active).
Turning to H-SGFSF-OH, for the setting “protein: Ras GTPase-activating protein-binding protein 1, PDB entry 4fcm”, the dissociation constant Kd was 115 µM (active).

For orientation: Kd means the concentration at which binding is half-saturated.
